Drawing on the supplement of paper PMC12819154, “High-throughput peptide-centric local stability assay extends protein–ligand identification to membrane proteins, tissues and bacteria” (Nature Structural & Molecular Biology, 2025), this text covers log2 fold change for 38 targets.

Chain of UniProt Q9EPE9 (Q9EPE9 whole entry): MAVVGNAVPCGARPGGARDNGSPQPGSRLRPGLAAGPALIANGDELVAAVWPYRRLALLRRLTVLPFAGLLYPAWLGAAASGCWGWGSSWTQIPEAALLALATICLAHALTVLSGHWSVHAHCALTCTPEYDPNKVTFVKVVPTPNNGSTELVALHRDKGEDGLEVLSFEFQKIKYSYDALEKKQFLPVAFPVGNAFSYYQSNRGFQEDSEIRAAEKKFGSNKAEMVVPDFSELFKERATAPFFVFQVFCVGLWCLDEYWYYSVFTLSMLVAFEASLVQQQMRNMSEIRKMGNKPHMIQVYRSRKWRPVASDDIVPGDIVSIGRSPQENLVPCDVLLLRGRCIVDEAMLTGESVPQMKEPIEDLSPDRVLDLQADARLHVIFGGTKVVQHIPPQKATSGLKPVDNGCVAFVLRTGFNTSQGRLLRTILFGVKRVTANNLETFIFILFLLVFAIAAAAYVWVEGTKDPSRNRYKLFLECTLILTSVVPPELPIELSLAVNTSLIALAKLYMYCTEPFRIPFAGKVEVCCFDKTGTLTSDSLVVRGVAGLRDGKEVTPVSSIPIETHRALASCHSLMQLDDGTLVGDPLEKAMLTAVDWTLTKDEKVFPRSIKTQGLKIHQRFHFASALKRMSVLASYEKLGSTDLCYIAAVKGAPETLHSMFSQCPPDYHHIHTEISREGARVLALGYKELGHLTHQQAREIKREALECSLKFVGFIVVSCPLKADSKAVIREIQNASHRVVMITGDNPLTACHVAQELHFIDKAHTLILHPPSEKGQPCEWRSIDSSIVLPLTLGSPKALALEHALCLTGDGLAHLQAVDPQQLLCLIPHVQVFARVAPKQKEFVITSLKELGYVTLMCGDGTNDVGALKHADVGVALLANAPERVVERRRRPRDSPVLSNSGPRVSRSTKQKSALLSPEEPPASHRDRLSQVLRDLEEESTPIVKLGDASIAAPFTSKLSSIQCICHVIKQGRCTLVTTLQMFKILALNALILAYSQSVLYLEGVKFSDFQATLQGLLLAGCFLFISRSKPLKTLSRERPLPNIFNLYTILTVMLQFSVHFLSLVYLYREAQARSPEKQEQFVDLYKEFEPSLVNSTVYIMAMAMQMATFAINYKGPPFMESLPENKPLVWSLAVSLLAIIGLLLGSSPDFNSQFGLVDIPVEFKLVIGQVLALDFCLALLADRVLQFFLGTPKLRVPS
Chain of UniProt O35469 (O35469 whole entry): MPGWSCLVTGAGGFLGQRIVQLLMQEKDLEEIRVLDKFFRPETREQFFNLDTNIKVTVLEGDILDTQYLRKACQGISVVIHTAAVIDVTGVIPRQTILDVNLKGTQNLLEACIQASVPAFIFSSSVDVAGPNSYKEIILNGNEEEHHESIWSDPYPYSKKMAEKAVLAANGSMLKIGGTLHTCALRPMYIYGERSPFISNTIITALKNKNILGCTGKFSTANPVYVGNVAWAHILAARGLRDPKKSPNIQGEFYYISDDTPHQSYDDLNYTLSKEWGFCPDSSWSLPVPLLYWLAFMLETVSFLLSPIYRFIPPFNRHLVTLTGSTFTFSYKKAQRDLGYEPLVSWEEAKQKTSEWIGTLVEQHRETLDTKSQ
Chain of UniProt Q9D710 (Q9D710 whole entry): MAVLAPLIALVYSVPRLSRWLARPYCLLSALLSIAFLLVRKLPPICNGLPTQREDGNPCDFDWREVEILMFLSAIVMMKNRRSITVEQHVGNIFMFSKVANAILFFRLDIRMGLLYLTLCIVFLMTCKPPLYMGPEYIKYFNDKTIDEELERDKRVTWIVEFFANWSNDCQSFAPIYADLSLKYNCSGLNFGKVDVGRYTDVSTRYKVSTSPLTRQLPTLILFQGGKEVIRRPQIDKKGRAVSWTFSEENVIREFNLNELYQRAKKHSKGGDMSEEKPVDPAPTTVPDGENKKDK
Chain of UniProt Q9QVP9 (Q9QVP9 whole entry, looked up): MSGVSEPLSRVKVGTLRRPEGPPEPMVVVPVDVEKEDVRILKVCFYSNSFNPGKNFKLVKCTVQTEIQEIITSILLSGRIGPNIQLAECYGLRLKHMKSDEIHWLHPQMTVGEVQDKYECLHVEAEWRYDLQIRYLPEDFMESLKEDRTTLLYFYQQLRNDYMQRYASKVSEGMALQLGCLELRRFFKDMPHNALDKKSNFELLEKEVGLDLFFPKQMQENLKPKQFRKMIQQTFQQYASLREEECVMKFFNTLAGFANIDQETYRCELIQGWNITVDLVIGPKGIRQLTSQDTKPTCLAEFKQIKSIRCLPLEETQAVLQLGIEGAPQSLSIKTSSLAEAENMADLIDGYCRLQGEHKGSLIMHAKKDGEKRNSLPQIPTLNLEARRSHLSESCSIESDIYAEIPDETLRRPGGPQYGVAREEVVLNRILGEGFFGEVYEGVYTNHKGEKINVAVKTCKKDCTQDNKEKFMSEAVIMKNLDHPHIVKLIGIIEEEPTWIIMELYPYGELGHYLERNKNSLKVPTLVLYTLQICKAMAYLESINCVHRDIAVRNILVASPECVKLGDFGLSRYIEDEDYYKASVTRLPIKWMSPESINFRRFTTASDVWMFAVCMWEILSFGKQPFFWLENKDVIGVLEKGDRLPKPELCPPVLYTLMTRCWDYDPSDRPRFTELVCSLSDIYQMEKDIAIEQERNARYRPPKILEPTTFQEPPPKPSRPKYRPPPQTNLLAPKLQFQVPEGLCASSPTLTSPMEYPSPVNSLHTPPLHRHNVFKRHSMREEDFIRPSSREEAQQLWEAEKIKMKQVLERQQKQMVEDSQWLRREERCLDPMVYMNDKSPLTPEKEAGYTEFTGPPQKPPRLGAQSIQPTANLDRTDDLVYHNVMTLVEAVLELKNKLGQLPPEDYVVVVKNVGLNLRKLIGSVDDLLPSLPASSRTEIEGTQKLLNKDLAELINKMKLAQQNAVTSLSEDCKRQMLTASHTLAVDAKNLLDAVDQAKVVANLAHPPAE
Chain of UniProt P41241 (P41241 whole entry): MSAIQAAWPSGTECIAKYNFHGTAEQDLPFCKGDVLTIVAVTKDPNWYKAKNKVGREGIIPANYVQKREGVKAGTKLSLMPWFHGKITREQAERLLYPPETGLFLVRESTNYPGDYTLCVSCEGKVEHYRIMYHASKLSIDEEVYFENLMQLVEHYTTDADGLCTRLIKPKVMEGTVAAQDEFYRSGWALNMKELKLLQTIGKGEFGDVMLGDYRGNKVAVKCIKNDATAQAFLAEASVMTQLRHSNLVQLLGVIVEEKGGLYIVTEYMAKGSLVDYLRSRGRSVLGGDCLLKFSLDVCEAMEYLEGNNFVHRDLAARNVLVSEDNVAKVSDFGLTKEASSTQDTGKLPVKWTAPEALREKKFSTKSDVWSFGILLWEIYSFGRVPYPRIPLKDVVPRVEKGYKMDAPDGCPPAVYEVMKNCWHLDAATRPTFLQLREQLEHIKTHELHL
Chain of UniProt P02088 (P02088 whole entry): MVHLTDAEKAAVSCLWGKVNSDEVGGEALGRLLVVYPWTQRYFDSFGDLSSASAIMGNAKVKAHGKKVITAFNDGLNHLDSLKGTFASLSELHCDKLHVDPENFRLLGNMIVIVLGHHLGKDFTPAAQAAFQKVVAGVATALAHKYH
Chain of UniProt P47811 (P47811 whole entry): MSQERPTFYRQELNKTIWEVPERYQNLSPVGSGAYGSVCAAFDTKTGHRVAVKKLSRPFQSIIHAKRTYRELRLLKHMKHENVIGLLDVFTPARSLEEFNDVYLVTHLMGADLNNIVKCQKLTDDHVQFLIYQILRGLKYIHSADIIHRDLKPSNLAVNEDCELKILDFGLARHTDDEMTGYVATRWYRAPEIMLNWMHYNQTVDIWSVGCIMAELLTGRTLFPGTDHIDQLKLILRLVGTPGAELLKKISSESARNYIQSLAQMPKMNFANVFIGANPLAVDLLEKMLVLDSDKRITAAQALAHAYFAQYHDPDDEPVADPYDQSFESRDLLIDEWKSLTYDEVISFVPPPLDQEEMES
Chain of UniProt Q8BWW9 (Q8BWW9 whole entry): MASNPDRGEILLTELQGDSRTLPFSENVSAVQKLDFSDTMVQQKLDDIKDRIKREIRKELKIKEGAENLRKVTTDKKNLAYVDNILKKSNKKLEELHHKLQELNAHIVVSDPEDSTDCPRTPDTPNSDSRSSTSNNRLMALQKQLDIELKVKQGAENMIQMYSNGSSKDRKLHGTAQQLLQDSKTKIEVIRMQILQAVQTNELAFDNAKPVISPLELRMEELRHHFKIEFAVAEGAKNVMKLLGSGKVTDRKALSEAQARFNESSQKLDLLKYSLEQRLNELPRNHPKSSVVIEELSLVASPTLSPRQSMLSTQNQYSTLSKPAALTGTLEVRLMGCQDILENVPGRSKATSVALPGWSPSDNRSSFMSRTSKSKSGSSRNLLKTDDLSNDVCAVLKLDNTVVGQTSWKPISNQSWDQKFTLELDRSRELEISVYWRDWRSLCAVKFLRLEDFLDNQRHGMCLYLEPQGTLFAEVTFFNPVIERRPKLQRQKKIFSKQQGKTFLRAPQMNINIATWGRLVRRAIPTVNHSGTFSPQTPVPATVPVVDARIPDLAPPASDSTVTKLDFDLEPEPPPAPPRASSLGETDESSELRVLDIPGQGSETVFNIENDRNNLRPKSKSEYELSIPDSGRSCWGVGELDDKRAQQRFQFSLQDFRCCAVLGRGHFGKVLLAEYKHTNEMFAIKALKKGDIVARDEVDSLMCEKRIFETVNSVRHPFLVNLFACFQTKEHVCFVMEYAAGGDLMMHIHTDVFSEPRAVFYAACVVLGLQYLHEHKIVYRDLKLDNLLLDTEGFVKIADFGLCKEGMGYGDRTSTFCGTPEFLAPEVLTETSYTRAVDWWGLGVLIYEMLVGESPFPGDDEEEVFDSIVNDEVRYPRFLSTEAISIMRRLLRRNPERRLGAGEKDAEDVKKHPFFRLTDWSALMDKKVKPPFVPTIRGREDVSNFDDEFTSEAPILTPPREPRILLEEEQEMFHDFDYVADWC
Chain of UniProt Q05020 (Q05020 whole entry): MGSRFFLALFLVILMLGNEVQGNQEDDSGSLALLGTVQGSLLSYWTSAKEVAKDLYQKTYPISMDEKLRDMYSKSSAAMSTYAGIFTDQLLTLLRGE

Compound in the assay: CN[C@@H]1C[C@H]2O[C@@](C)([C@@H]1OC)n1c3ccccc3c3c4c(c5c6ccccc6n2c5c31)C(=O)NC4 [staurosporine]
Kind of assay: log2 fold change of tryptic peptide abundance, ligand vs vehicle (limited proteolysis) (log2 ratio); higher = more trypsin-susceptible (destabilized). As to conditions: ligand concentration: 20 uM; sample: mouse liver crude lysate; replicate design: treated separately.
For “UniProt Q04899 (peptide sequence: HANIVTLHDLIHTDR, peptide start residue: 176)”, the log2 fold change is -3.35.

In the case of “UniProt Q9Z2A0 (peptide sequence: HIIKENKVPYVTR, peptide start residue: 120)”, the log2 fold change was -2.47. Regarding “UniProt Q80XL6 (peptide sequence: NLPDSDSEECLVHGDFK, peptide start residue: 206)”, the log2 fold change is -0.421. In the case of “UniProt Q8CAQ8 (peptide sequence: ATEKQHIELALEK, peptide start residue: 423)”, the log2 fold change is -1.29.

In the case of “UniProt O08605 (peptide sequence: GLPTPQVLQR, peptide start residue: 341)”, the log2 fold change was determined as 1.06. For the target “UniProt P47757 (peptide sequence: QMEKDETVSDCSPHIANIGR, peptide start residue: 196)”, the log2 fold change was -1.11. Consider “UniProt E9Q3L2 (peptide sequence: ACLSALSEVK, peptide start residue: 1763)”, for which the log2 fold change was -0.812. Regarding “UniProt P56593 (peptide sequence: FSNFAPLGIPR, peptide start residue: 360)”, the log2 fold change was -0.352. As for “UniProt Q3TLP5 (peptide sequence: GLLPGAGGTQR, peptide start residue: 170)”, the log2 fold change was found to be 0.658.

Take “UniProt P02088 (peptide sequence: DFTPAAQAAFQK, peptide start residue: 122)”: the log2 fold change was 0.285. In the case of “UniProt O35469 (peptide sequence: QTILDVNLK, peptide start residue: 95)”, the log2 fold change is -0.227. Consider “UniProt Q05020 (peptide sequence: TYPISMDEK, peptide start residue: 59)”, for which the log2 fold change was determined as 0.537. The result for “UniProt P70697 (peptide sequence: FALPYIR, peptide start residue: 232)” reads 0.384; that for “UniProt Q9QVP9 (peptide sequence: CWDYDPSDRPR, peptide start residue: 661)”, -1.22; that for “UniProt Q91XU3 (peptide sequence: VYIGEEEKK, peptide start residue: 252)”, -1.32.

As for “UniProt Q64261 (peptide sequence: ISAYGALNHPYFQDLER, peptide start residue: 289)”, the log2 fold change stood at 0.478. For the target “UniProt P47811 (peptide sequence: NYIQSLAQMPK, peptide start residue: 257)”, the log2 fold change was found to be 0.32. The result for “UniProt Q62445 (peptide sequence: RFECPECSKR, peptide start residue: 704)” reads -1; that for “UniProt Q64459 (peptide sequence: ALLSPTFTSGK, peptide start residue: 131)”, -0.273; that for “UniProt Q8BZ09 (peptide sequence: IQGPQPVPGEIK, peptide start residue: 234)”, 0.534. Consider “UniProt Q5EG47 (peptide sequence: DLKPENVLLDAHMNAK, peptide start residue: 150)”, for which the log2 fold change was -4.22.

Take “UniProt P43883 (peptide sequence: DQYPYLR, peptide start residue: 38)”: the log2 fold change worked out at 0.671. As for “UniProt Q9D710 (peptide sequence: EFNLNELYQR, peptide start residue: 254)”, the log2 fold change was -0.349. Regarding “UniProt Q9CQE7 (peptide sequence: QFDAYPK, peptide start residue: 9)”, the log2 fold change is 0.366. For “UniProt Q2TBE6 (peptide sequence: RFEAEPLPENTNR, peptide start residue: 276)”, the log2 fold change is -2.23. Take “UniProt O09110 (peptide sequence: TFITIGDR, peptide start residue: 48)”: the log2 fold change was -0.503.

For the target “UniProt O54781 (peptide sequence: HFTEDIQTR, peptide start residue: 500)”, the log2 fold change was -1.82. The result for “UniProt Q64028 (peptide sequence: PQIAQMSLYER, peptide start residue: 24)” reads 0.725; that for “UniProt P19253 (peptide sequence: LAHEVGWK, peptide start residue: 141)”, 0.254. Take “UniProt Q62120 (peptide sequence: VLPQDKEYYK, peptide start residue: 1000)”: the log2 fold change was -1.02. On to “UniProt P41241 (peptide sequence: GSLVDYLR, peptide start residue: 272)”, for which the log2 fold change was -1.06. Turning to “UniProt Q91W52 (peptide sequence: LITTWEK, peptide start residue: 203)”, the log2 fold change was found to be 0.417. As to “UniProt Q76M72 (peptide sequence: WLIVTNKPQK, peptide start residue: 285)”, the log2 fold change was -2.63. The result for “UniProt O55125 (peptide sequence: NNKEYLEFR, peptide start residue: 144)” reads 0.432; that for “UniProt Q99N91 (peptide sequence: GNEYQPSNIK, peptide start residue: 50)”, 0.323. For “UniProt Q9QZ05 (peptide sequence: DLKPVNIFLDSDDHVK, peptide start residue: 846)”, the log2 fold change was -1.48.

For the target “UniProt Q8BWW9 (peptide sequence: VKPPFVPTIR, peptide start residue: 928)”, the log2 fold change is -2.86. For “UniProt Q9EPE9 (peptide sequence: EVTPVSSIPIETHR, peptide start residue: 553)”, the log2 fold change is -0.718.
